# Assay results from PubChem BioAssay (NCI).
# Compounds without any hit were thinned out: in the full panel of roughly 83,000, 20% have a hit.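 Plates (96-well) were seeded with cells, treated with compound at one concentration, and incubated for 48 hours before percent growth was determined.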 The source made the active and inactive calls.
# System: SNB-19 CNS
# Experiment: NCI-60 one-dose screen, 48 h (100 = growth as untreated, 0 = no growth, -100 = all killed)
# Settings: 10 µM
# Experimental: Growth inhibition of the SNB-19 human tumor cell line is measured as a screen for anti-cancer activity. Cells are grown in 96 well plates and exposed to the test compound for 48 hours. Compounds are tested at a single concentration, which is 10^-5 M for most compounds. The reported endpoint is percent growth (GI% or GIPRCNT), where numbers from 0 - 100% represent growth inhibition, and numbers from -100% - 0 represent cell death. For example, a value of 40 represents 60% growth inhibition. A value of 0 means no net growth occurred over the course of the experiment. A value of -40 indicates 40% of cells at the beginning of the experiment died by the end of the experiment. A value of -100 means all cells are dead at the end of the experiment.
# NCI-60 Human Tumor Cell Lines Screen was performed using the standard one-dose NCI protocol, which is described in more detail at https://dtp.cancer.gov/discovery_development/nci-60/default.htm.
# Compounds with GIPRCNT values below 10 were considered active. Activity score was based on GIPRCNT using the following formula: […]
# Score is 0 for GIPRCNT values of 100 or above, 50 for GIPRCNT values of 0, and 100 for GIPRCNT values of -100.
row,SMILES,growth
1,COc1cc(OC)c(S(=O)(=O)N(CCCl)CCCl)cc1C(=O)/C=C/c1cc(OC)c(OC)c(OC)c1,-38.6% (active)
2,O=C(NC([Se])=NC1CCCCC1)c1ccccc1,24.6% (inactive)
3,C=CC[Se]C(=O)c1ccc(C(=O)[Se]CC=C)s1,-73.1% (active)
4,O=C([Se]C1C=CCCC1)c1ccc(C(=O)[Se]C2C=CCCC2)s1 (stereo not given),-93.8% (active)
5,CC[C@]12C=CCN3CC[C@@]4(c5ccc(OC)cc5N(C)[C@H]4[C@@](O)(C(=O)OC)[C@@H]1OC(=O)CCC[P+](c1ccc(C)cc1)(c1ccc(C)cc1)c1ccc(C)cc1)[C@@H]32,-97.3% (active)
6,CC12OOC(C)(OO1)C2CCC(=O)NCCNc1ccnc2cc(Cl)ccc12 (stereo not given),98.2% (inactive)
7,CC[C@]12C=CCN3CC[C@@]4(c5ccc(OC)cc5N(C)[C@H]4[C@@](O)(C(=O)OC)[C@@H]1OC(=O)CCC[P+](C1CCCCC1)(C1CCCCC1)C1CCCCC1)[C@@H]32,-60% (active)
8,COC(=O)C[C@](O)(CCC(C)C)C(=O)O[C@@H]1C(OC)=C[C@]23CCCN2CCc2cc4c(cc2[C@H]13)OCO4,-16.9% (active)
9,Cc1c2oc3c(C)ccc(C(=O)N[C@@H]4C(=O)N[C@H](C(C)C)C(=O)N5CCC[C@H]5C(=O)N(C)CC(=O)N(C)[C@@H](C(C)C)C(=O)OC4C)c3nc-2c(C(=O)N[C@@H]2C(=O)N[C@H](C(C)C)C(=O)N3CC(=O)C[C@H]3C(=O)N(C)CC(=O)N(C)[C@@H](C(C)C)C(=O)OC2C)c(N)c1=O (stereo not given in full),4.37% (active)
10,COc1cc(OC)c(S(=O)(=O)N(CCCl)CCCl)cc1C(=O)/C=C/c1ccc(C)cc1,29.8% (inactive)
11,C[C@H]1[C@@H](CC(=O)N[C@@H](Cc2coc3ccccc23)B(O)O)O[C@@H]2OC3(C)CC[C@H]4[C@H](C)CC[C@@H]1[C@@]24OO3,26% (inactive)
12,O=C(/C=C/c1ccc(Br)cc1)c1nc2ccccc2n1Cc1ccc(Br)cc1,-66.9% (active)
13,C[C@H]1[C@H](OC(=O)CCC(=O)N(CCCc2cn(-c3ccc([N+](=O)[O-])cc3)nn2)CCNc2ccnc3cc(Cl)ccc23)O[C@@H]2OC3(C)CC[C@H]4[C@H](C)CC[C@@H]1[C@@]24OO3,67% (inactive)
14,CC[C@]12C=CCN3CC[C@@]4(c5ccc(OC)cc5N(C)[C@H]4[C@@](O)(C(=O)OC)[C@@H]1OC(=O)CCCC[P+](c1ccc(OC)cc1)(c1ccc(OC)cc1)c1ccc(OC)cc1)[C@@H]32,-95.7% (active)
15,CC[C@]12C=CCN3CC[C@@]4(c5ccc(OC)cc5N(C)[C@H]4[C@@](O)(C(=O)OC)[C@@H]1OC(=O)CCCC[P+](c1ccc(C)cc1)(c1ccc(C)cc1)c1ccc(C)cc1)[C@@H]32,-96.5% (active)
16,CCOC(=O)C1=C(Nc2ccccc2)C(=O)OC12C(=O)Nc1ccccc12 (stereo not given),96.4% (inactive)
17,CC[C@]12C=CCN3CC[C@@]4(c5ccc(OC)cc5N(C)[C@H]4[C@@](O)(C(=O)OC)[C@@H]1OC(=O)CCC[P+](c1ccc(F)cc1)(c1ccc(F)cc1)c1ccc(F)cc1)[C@@H]32,13.8% (inactive)
18,CC[C@]12C=CCN3CC[C@@]4(c5ccc(OC)cc5N(C)[C@H]4[C@@](O)(C(=O)OC)[C@@H]1OC(=O)CCCC[P+](C1CCCCC1)(C1CCCCC1)C1CCCCC1)[C@@H]32,-71.1% (active)
19,CCOP(=O)(OCC)C(NC(C)=O)C(=O)SCCN (stereo not given),96.9% (inactive)
20,C#CC[Se]C(=O)c1ccc2n[se]nc2c1,79.9% (inactive)

row,SMILES,growth
1,COc1cc2cc(C(=O)N3C[C@@H](CCl)c4c3cc(OC(=O)N3CCN(C)[C@@H]5CSSC[C@@H]53)c3ccccc43)[nH]c2c(OC)c1OC,-9.25% (active)
2,C#CC[Se]C(=O)c1ccc(C(=O)[Se]CC#C)s1,58.7% (inactive)
3,CC(=C\C(=O)Oc1ccc2c3c1OC1C(O)CCC4(O)C(C2)N(CC2CCC2)CCC314)/C=C1\CCCc2ccccc21 (stereo not given),70.5% (inactive)
4,O=C(/C=C/c1ccco1)c1nc2ccccc2n1Cc1ccc(Br)cc1,54.4% (inactive)
5,C[C@H]1[C@H](OC(=O)CCC(=O)N(CCCc2cn(-c3ccc(C#N)cc3)nn2)CCNc2ccnc3cc(Cl)ccc23)O[C@@H]2OC3(C)CC[C@H]4[C@H](C)CC[C@@H]1[C@@]24OO3,69.8% (inactive)
6,C=CCN=C([Se])NC(=O)c1ccc2c(c1)OCO2,39.2% (inactive)
7,COc1ccc2cc([C@H](C)C(=O)[Se]CCC#N)ccc2c1,-68.7% (active)
8,N#C[Se]CC(=O)Nc1cccc(C(F)(F)F)c1,-88.1% (active)
9,O=C(/C=C/c1ccc(F)cc1)c1nc2ccccc2n1Cc1ccc(Br)cc1,-63.7% (active)
10,CC(=O)Oc1ccccc1C(=O)[Se]C(=NC(C)C)NC(C)C,-88.5% (active)
11,CCOP(=O)(CC(F)(F)C(F)(F)F)OCC,95.7% (inactive)
12,O=C(/C=C/c1ccc(Cl)cc1Cl)c1nc2ccccc2n1Cc1ccc(F)cc1,57.7% (inactive)
13,CC1=C(CCC=O)C2=C(C)C3(CC3)[C@@](C)(O)C(=O)C2=C1,-100% (active)
14,CC1=C(CCC=NNC(N)=O)C2=C(C)C3(CC3)[C@@](C)(O)C(=O)C2=C1,-38.6% (active)
15,COC(=O)C[C@](O)(CCC(C)C)C(=O)O[C@H]1C(OC)=C[C@@]23CCCN2CCc2cc4c(cc2[C@@H]13)OCO4,-28.3% (active)
16,CC1=C2C(=C[C@@](C)(COP(=O)(Oc3ccccc3)Oc3ccccc3)[C@@H]2O)C(=O)[C@@](C)(O)C12CC2,-17.5% (active)
17,C[C@H]1[C@H](OC(=O)CCC(=O)N(CCCc2cn(-c3ccc(CN4CCOCC4)cc3)nn2)CCNc2ccnc3cc(Cl)ccc23)O[C@@H]2OC3(C)CC[C@H]4[C@H](C)CC[C@@H]1[C@@]24OO3,50.9% (inactive)
18,CC(C)C[C@H](NC(=O)CNC(=O)C[C@H]1O[C@@H]2OC3(C)CC[C@H]4[C@H](C)CC[C@@H]([C@H]1C)[C@@]24OO3)B(O)O,27.4% (inactive)
19,C=CC[Se]C(=O)c1cncc(C(=O)[Se]CC=C)c1,-97.5% (active)
20,C[C@H]1[C@@H](Oc2ccc(-c3cn(-c4ccnc5cc(Cl)ccc45)nn3)cc2)O[C@@H]2OC3(C)CC[C@H]4[C@H](C)CC[C@@H]1[C@@]24OO3,40.4% (inactive)
